From PubChem BioAssay AID1159580 (chemical genetic matrix, 2015)
Hit rate of the full screen: of about 5,500 compounds, about 2,000 (36%) were called active. About 18% were inconclusive and are not listed. No stated cut-off is given here; in the data, active means normalized growth mostly below about 0.91 (no sharp cut-off); inconclusive means no clear call, values can overlap the other calls; inactive means mostly above about 0.92. This is one part of the list.

Assay: chemical genetic growth profiling, strain panel (AID 1159580);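 further: tested at 20 µM; growth read once vehicle control cultures reached saturation at 30 °C; 1 = growth at the plate median or of vehicle wells; lower values mean less growth of the strain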
Settings: S. cerevisiae deletion strains, growth OD

Measured: normalized growth

Cc1cccc(Nc2cc(Cl)nc(SCC(=O)O)n2)c1C
inactive: locus YAL021C, strain ccr4, hits give low values 0.932 | locus YAL026C, strain drs2, hits give low values 1.01 | locus YAL030W, strain snc1, hits give low values 1 | locus YBL061C, strain skt5, hits give low values 0.999 | locus YBR009C, strain hhf1, hits give low values 1.06 | locus YBR023C, strain chs3, hits give low values 1 | locus YBR171W, strain sec66, hits give low values 0.988 | locus YBR231C, strain swc5, hits give low values 1.01 | locus YBR279W, strain paf1, hits give low values 1.01 | locus YCL011C, strain gbp2, hits give low values 0.987 | locus YCL016C, strain dcc1, hits give low values 1.01 | locus YCL061C, strain MRC1, hits give low values 0.984 | locus YCL069W, strain vba3, hits give low values 0.99 | locus YCR088W, strain abp1, hits give low values 0.988 | locus YDL005C, strain med2, hits give low values 0.99 | locus YDL040C, strain nat1, hits give low values 0.996 | locus YDR001C, strain nth1, hits give low values 0.984 | locus YDR069C, strain doa4, hits give low values 0.998 | locus YDR137W, strain rgp1, hits give low values 0.934 | locus YDR159W, strain sac3, hits give low values 1.03 | locus YDR195W, strain ref2 0.987 | locus YDR297W, strain sur2, hits give low values 0.991 | locus YDR334W, strain swr1, hits give low values 0.969 | locus YDR335W, strain msn5, hits give low values 0.996 | locus YDR392W, strain spt3, hits give low values 0.965 | locus YEL003W, strain gim4, hits give low values 0.999 | locus YEL037C, strain rad23, hits give low values 0.999 | locus YEL061C, strain CIN8 (second series), hits give low values 0.991 | locus YER015W, strain faa2, hits give low values 1.02 | locus YER016W, strain bim1, hits give low values 1.01 | locus YER111C, strain swi4, hits give low values 1.01 | locus YER155C, strain BEM2 (second series), hits give low values 1.04 | locus YFR010W, strain ubp6, hits give low values 1 | locus YGL167C, strain pmr1, hits give low values 0.997 | locus YGL173C, strain kem1, hits give low values 1 | locus YGL227W, strain vid30, hits give low values 1 | locus YGL240W, strain doc1, hits give low values 1.03 | locus YGL253W, strain hxk2, hits give low values 1.01 | locus YHR013C, strain ard1, hits give low values 0.977 | locus YHR027C, strain rpn1, hits give low values 0.987 | locus YHR142W, strain chs7, hits give low values 0.936 | locus YJL092W, strain hpr5, hits give low values 0.983 | locus YJL095W, strain BCK1 (second series), hits give low values 0.987 | locus YJL115W, strain asf1, hits give low values 0.98 | locus YJL129C, strain trk1, hits give low values 0.986 | locus YJL154C, strain vps35, hits give low values 0.992 | locus YJL164C, strain tpk1, hits give low values 0.978 | locus YJL166W, strain qcr8, hits give low values 1.01 | locus YJL187C, strain SWE1, hits give low values 0.996 | locus YKL160W, strain elf1, hits give low values 0.955 | locus YKR026C, strain gcn3, hits give low values 0.988 | locus YKR091W, strain srl3, hits give low values 0.989 | locus YLL001W, strain dnm1, hits give low values 1 | locus YLL026W, hits give low values 0.992 | locus YLL041C, strain sdh2, hits give low values 0.99 | locus YLR027C, strain aat2, hits give low values 0.993 | locus YLR221C, strain rsa3, hits give low values 0.997 | locus YLR258W, strain gsy2, hits give low values 1.01 | locus YLR262C, strain YPT6 (second series), hits give low values 0.962 | locus YLR320W, strain mms22, hits give low values 0.989 | locus YLR342W, strain FKS1, hits give low values 1 | locus YLR357W, strain rsc2, hits give low values 1.02 | locus YLR370C, strain arc18, hits give low values 0.992 | locus YLR384C, strain iki3, hits give low values 0.998 | locus YML120C, strain ndi1, hits give low values 0.986 | locus YMR058W, strain fet3, hits give low values 0.983 | locus YMR125W, strain sto1, hits give low values 0.988 | locus YMR129W, hits give low values 0.973 | locus YMR205C, strain PFK2, hits give low values 1.05 | locus YMR231W, strain pep5, hits give low values 0.992 | locus YNL071W, strain lat1, hits give low values 0.985 | locus YNL209W, strain ssb2, hits give low values 0.993 | locus YNL248C, strain rpa49, hits give low values 0.933 | locus YNL322C, strain KRE1 (second series), hits give low values 0.996 | locus YNR049C, strain mso1, hits give low values 0.988 | locus YOR001W, strain rrp6, hits give low values 0.974 | locus YOR070C, strain gyp1, hits give low values 1 | locus YOR080W, strain dia2, hits give low values 1.02 | locus YOR083W, strain WHI5, hits give low values 0.942 | locus YOR106W, strain vam3, hits give low values 0.946 | locus YOR265W, strain rbl2, hits give low values 0.992 | locus YOR270C, strain vph1, hits give low values 0.972 | locus YOR290C, strain snf2, hits give low values 0.976 | locus YPL051W, strain arl3, hits give low values 0.974 | locus YPL078C, strain atp4, hits give low values 0.925 | locus YPL106C, strain sse1, hits give low values 1.01 | locus YPL240C, strain hsp82, hits give low values 0.978
